{"source": "ChEMBL document CHEMBL3988442", "about": "“University of Dundee, Small-Polar-MMV Screening Library” (2021)"}
{"biological_target": "AMP-activated protein kinase, AMPK (Homo sapiens) (UniProt P54646+O43741+P54619+Q9UGJ0+Q9Y478+Q13131+Q9UGI9)", "test": "AMP-dependent Kinase enzyme assay. An in vitro enzyme assay that detects ADP turnover that is directly proportional to AMPK activity. This uses naive AMPK that is activated during the assay with MK-8722", "assay_type": "functional", "set-up": "scale not given: direction of the effect not stated beside the values", "conditions": "30 µM", "units": {"Percent Effect": "%"}}
{"smiles": "NC(=O)[C@@H]1Cc2ccccc2N1C(=O)C1CC(c2ccccc2)=NO1", "note": "(some centres undefined)", "Percent Effect": 11.5}
{"smiles": "CC1(c2ncc(CN3CCOCC3)cn2)CCCCO1", "note": "(centres undefined)", "Percent Effect": 9.84}
{"smiles": "Cc1cnn(C2CN(CCOc3cccc(C#N)c3)C2)c1", "Percent Effect": 3.61}
{"smiles": "Cc1cccc(C)c1Nc1noc2c1CN(C(=O)c1ccnn1C)CC2", "Percent Effect": 9.88}
{"smiles": "NC(=O)c1ccc(NC(=O)N2CCN(c3cccs3)CC2)c(F)c1", "Percent Effect": 2.09}
{"smiles": "CCNc1ncc(C(=O)NCc2csc(-c3ncccn3)n2)cn1", "Percent Effect": 3.97}
{"smiles": "CCOc1ccc(Cl)cc1CCNC(=O)Cn1nc(C)ccc1=O", "Percent Effect": 5.21}
{"smiles": "Cn1cc(NC(=O)N2CCCC2c2cccnc2)ccc1=O", "note": "(centres undefined)", "Percent Effect": 42.2}
{"smiles": "OCCN1CCCC(c2cccc(-c3ccccc3F)n2)C1", "note": "(centres undefined)", "Percent Effect": 20.3}
{"smiles": "CCOc1cccc(C(C(=O)O)N(C)Cc2cc(C)no2)c1", "note": "(centres undefined)", "Percent Effect": 7.67}
{"smiles": "Cc1ccc(C(C)N(C)C(=O)c2ccc(=O)n(C)c2)s1", "note": "(centres undefined)", "Percent Effect": 3.36}
{"smiles": "Cc1ccc(CN2CCS(=O)(=O)C(C)(C)C2)cc1C", "Percent Effect": -0.279}
{"smiles": "O=C(CNC(=O)c1ccccc1F)NCc1ccccn1", "Percent Effect": 0.147}
{"smiles": "CC(C)c1nc2n(n1)CC(NCc1cc3ccccc3o1)CC2", "note": "(centres undefined)", "Percent Effect": 0.664}
{"smiles": "CNC(=O)c1[nH]nc2c1CN(c1cc(C3CCCNC3)nc(C)n1)CC2", "note": "(centres undefined)", "Percent Effect": 18.4}
{"smiles": "CN1CCCCC1(C)C(=O)N1CCC(c2ccccn2)CC1", "note": "(centres undefined)", "Percent Effect": -3.58}
{"smiles": "O=C(NCCS(=O)(=O)N1CCN(c2ncccn2)CC1)C1CCCC1", "Percent Effect": -1.53}
{"smiles": "CC(NC(=O)N1CCCN(C)CC1)c1ccc2c(c1)OCCO2", "note": "(centres undefined)", "Percent Effect": 3.15}
{"smiles": "O=C(NCc1ccon1)Nc1cc(F)ccc1N1CCCCC1", "Percent Effect": 5.82}
{"smiles": "CC(C)n1cc(CN(Cc2ccsc2)CC2CCCO2)cn1", "note": "(centres undefined)", "Percent Effect": 5.12}
{"smiles": "O=C(NCc1cccnc1N1CCCCC1)c1ccc2cc[nH]c2c1", "Percent Effect": 1.26}
{"smiles": "CC(C)[C@@H]1CN(Cc2cnc3c(S(C)(=O)=O)cnn3c2)C[C@H]1N(C)C", "Percent Effect": -8.81}
{"smiles": "CCCOc1ccccc1CCCNc1ncnc2oc(C)nc12", "Percent Effect": 2.11}
{"smiles": "CCc1ncc2c(n1)CN(c1cc(NC3CC3)nc(N)n1)C2", "Percent Effect": -118}
{"smiles": "Cc1nc(C2CCCN2CCOCC2CC2)no1", "note": "(centres undefined)", "Percent Effect": -0.854}
{"smiles": "Cc1cc(N(C)C)nc(N2CCn3c(nnc3C3CC3)C2)n1", "Percent Effect": -2.99}
{"smiles": "COc1ccc2c(c1)CCCN2C(=O)NC1CCCCNC1=O", "note": "(centres undefined)", "Percent Effect": 2.81}
{"smiles": "Cc1nc(C)c(COc2ccc(S(=O)(=O)N(C)C)cc2)s1", "Percent Effect": 4.6}
{"smiles": "CN(C)c1cc(N(C)Cc2cc(C(C)(C)C)n[nH]2)ncn1", "Percent Effect": -16.4}
{"smiles": "Cc1c(C(=O)NC2CCCC2)nnn1-c1ccccc1", "Percent Effect": -3.83}
{"smiles": "O=C(c1coc(-c2ccccc2)n1)N1CCCC1", "Percent Effect": 5.08}
{"smiles": "Cc1cc2ccccc2n1CCC(=O)N1CCCC(O)(CN(C)C)CC1", "note": "(centres undefined)", "Percent Effect": 0.58}
{"smiles": "CC1CCCCN1C(=O)COc1nc(Cc2ccc(F)cc2)no1", "note": "(centres undefined)", "Percent Effect": 2.51}
{"smiles": "COc1cccc(-c2ncc(CN3CCOCC(O)C3)s2)c1", "note": "(centres undefined)", "Percent Effect": 2.77}
{"smiles": "Cc1cnc(C(=O)N2CC(=O)N(c3ccccc3Cl)CC2C)cn1", "note": "(centres undefined)", "Percent Effect": 12.5}
{"smiles": "CC(C)n1cc(CN(Cc2ccc(F)cc2)CC2CCCO2)cn1", "note": "(centres undefined)", "Percent Effect": 5.24}
{"smiles": "CCCN1CCC(NCc2cccc(CN3CCOC(C)C3)c2)CC1", "note": "(centres undefined)", "Percent Effect": -4.13}
{"smiles": "CCC(NC(=O)c1cnc(N(C)C)nc1C)c1ccncc1", "note": "(centres undefined)", "Percent Effect": 0.963}
{"smiles": "CC(=O)c1cccc(OC(C)C(=O)Nc2cnn(CCN(C)C)c2)c1", "note": "(centres undefined)", "Percent Effect": -0.8}
